Data as given in ChEMBL document CHEMBL2218924, “A broad activity screen in support of a chemogenomic map for kinase signalling research and drug discovery” (Biochem J, 2013).

Legend:
[1] = biological target: ALK tyrosine kinase receptor (Homo sapiens) (UniProt Q9UM73); settings: at 10 µM
[2] = biological target: T1, Activin receptor type-1B (Homo sapiens) (UniProt P36896); settings: at 1 µM
T1 sequence (whole entry): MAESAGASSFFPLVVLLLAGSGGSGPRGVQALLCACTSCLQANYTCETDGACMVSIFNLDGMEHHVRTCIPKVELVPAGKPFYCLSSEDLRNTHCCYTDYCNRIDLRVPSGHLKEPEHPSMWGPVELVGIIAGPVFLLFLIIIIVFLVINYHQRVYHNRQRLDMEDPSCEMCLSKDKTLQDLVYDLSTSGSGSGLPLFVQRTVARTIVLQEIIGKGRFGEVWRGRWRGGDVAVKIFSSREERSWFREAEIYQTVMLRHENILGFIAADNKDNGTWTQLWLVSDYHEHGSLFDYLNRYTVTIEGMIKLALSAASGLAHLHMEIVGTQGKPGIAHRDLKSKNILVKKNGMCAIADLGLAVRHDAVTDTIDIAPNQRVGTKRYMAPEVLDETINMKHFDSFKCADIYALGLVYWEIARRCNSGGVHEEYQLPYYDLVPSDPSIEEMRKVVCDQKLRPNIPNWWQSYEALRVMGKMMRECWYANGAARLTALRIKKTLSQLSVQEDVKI

[3] = biological target: T1, Activin receptor type-1B (Homo sapiens); settings: at 10 µM
[4] = biological target: T2, AMP-activated protein kinase (AMPK) alpha-1/beta-1/gamma-1 (Homo sapiens) (UniProt P54619+Q9Y478+Q13131); settings: at 1 µM
[5] = biological target: T2, AMP-activated protein kinase (AMPK) alpha-1/beta-1/gamma-1 (Homo sapiens); settings: at 10 µM
[6] = biological target: T3, AMP-activated protein kinase, AMPK (Homo sapiens) (UniProt P54646+O43741+P54619+Q9UGJ0+Q9Y478+Q13131+Q9UGI9); settings: at 1 µM
[7] = biological target: T3, AMP-activated protein kinase, AMPK (Homo sapiens); settings: at 10 µM
[8] = biological target: T4, NUAK family SNF1-like kinase 1 (Homo sapiens) (UniProt O60285); settings: at 1 µM
T4 sequence (whole entry): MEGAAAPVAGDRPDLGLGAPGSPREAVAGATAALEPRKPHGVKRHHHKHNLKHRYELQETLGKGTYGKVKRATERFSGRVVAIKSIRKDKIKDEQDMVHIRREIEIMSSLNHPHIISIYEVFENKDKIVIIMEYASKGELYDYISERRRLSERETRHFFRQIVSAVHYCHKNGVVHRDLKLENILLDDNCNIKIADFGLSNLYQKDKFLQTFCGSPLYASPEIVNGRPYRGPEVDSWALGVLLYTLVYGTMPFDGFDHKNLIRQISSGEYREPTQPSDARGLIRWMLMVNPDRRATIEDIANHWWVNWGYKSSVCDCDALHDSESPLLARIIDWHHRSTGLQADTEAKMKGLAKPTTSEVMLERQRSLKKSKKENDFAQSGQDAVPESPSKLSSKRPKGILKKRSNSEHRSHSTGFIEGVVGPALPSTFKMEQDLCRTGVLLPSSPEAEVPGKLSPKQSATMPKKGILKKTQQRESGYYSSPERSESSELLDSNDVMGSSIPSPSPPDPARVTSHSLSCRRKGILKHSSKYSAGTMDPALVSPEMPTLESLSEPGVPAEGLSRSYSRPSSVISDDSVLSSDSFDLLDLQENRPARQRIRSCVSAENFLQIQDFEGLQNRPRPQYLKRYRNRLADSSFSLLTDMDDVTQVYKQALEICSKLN

[9] = biological target: T4, NUAK family SNF1-like kinase 1 (Homo sapiens); settings: at 10 µM
[10] = biological target: T5, Mitogen-activated protein kinase kinase kinase 5 (Homo sapiens) (UniProt Q99683); settings: at 1 µM
T5 sequence (whole entry): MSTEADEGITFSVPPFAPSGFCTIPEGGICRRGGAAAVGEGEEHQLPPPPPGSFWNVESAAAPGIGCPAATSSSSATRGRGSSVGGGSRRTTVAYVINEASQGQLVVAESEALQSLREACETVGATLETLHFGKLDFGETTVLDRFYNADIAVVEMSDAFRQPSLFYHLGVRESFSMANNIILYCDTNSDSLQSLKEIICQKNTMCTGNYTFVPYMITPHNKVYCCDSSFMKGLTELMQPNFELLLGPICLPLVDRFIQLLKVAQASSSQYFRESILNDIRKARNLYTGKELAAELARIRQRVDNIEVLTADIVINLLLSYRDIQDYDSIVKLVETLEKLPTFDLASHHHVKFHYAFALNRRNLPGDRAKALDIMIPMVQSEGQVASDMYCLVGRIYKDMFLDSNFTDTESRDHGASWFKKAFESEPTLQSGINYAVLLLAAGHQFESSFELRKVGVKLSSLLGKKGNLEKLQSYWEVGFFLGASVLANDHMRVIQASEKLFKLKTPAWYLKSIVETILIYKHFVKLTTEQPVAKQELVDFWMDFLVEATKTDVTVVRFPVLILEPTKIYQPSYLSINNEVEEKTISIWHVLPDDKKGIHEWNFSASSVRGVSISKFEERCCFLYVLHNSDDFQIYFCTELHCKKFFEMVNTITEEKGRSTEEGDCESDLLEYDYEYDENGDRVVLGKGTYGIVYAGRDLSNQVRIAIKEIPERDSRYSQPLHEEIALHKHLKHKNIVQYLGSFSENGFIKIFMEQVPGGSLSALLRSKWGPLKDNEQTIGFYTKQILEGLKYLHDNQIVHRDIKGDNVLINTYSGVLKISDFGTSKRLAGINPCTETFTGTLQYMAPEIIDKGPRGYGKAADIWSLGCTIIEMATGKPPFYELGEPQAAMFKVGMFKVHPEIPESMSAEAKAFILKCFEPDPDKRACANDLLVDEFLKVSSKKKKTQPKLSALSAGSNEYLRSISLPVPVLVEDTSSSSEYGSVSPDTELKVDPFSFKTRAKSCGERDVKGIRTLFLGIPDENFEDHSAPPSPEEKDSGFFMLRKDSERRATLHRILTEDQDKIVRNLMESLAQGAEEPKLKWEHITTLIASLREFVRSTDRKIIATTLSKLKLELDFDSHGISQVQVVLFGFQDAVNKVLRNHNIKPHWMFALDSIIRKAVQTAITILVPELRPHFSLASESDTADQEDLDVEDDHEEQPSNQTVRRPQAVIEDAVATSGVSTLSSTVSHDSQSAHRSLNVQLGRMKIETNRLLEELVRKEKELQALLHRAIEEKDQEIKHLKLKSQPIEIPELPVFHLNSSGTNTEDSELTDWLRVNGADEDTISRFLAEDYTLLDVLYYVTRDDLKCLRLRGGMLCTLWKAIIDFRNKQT

[11] = biological target: Platelet-derived growth factor receptor alpha (Homo sapiens) (UniProt P16234); settings: at 1 µM
Sequence of Platelet-derived growth factor receptor alpha (Homo sapiens) (P16234 whole entry): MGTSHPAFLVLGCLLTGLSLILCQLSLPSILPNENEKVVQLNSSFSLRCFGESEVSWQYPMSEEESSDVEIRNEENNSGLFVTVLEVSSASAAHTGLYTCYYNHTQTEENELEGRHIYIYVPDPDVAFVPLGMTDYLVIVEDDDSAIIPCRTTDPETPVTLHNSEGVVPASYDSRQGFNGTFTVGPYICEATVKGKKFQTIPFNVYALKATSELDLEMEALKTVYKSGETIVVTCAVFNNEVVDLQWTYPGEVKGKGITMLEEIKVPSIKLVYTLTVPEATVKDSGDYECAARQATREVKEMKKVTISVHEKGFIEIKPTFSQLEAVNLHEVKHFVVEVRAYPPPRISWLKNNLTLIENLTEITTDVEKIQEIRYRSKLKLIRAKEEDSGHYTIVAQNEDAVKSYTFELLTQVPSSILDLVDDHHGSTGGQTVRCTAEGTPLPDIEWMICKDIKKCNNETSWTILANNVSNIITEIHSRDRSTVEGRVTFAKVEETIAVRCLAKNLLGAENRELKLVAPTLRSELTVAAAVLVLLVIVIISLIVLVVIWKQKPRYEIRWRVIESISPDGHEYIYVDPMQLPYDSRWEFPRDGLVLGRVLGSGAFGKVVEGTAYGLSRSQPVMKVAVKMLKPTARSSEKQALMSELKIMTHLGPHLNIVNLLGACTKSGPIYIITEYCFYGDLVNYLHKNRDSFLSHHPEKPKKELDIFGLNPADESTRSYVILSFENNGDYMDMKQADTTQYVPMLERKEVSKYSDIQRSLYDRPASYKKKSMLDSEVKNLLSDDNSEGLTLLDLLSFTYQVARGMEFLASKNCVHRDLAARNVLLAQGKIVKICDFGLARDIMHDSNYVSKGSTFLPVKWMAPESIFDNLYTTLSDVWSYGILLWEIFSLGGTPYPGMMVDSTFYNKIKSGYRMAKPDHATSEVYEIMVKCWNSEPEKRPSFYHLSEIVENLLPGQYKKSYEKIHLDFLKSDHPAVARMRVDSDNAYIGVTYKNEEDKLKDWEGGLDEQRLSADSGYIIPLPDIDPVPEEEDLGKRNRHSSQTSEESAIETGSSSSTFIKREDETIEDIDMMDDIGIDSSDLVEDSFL

[12] = biological target: Platelet-derived growth factor receptor alpha (Homo sapiens) (UniProt P16234); settings: at 10 µM
[13] = biological target: Platelet-derived growth factor receptor beta (Homo sapiens) (UniProt P09619); settings: at 1 µM
Sequence of Platelet-derived growth factor receptor beta (Homo sapiens) (P09619 whole entry): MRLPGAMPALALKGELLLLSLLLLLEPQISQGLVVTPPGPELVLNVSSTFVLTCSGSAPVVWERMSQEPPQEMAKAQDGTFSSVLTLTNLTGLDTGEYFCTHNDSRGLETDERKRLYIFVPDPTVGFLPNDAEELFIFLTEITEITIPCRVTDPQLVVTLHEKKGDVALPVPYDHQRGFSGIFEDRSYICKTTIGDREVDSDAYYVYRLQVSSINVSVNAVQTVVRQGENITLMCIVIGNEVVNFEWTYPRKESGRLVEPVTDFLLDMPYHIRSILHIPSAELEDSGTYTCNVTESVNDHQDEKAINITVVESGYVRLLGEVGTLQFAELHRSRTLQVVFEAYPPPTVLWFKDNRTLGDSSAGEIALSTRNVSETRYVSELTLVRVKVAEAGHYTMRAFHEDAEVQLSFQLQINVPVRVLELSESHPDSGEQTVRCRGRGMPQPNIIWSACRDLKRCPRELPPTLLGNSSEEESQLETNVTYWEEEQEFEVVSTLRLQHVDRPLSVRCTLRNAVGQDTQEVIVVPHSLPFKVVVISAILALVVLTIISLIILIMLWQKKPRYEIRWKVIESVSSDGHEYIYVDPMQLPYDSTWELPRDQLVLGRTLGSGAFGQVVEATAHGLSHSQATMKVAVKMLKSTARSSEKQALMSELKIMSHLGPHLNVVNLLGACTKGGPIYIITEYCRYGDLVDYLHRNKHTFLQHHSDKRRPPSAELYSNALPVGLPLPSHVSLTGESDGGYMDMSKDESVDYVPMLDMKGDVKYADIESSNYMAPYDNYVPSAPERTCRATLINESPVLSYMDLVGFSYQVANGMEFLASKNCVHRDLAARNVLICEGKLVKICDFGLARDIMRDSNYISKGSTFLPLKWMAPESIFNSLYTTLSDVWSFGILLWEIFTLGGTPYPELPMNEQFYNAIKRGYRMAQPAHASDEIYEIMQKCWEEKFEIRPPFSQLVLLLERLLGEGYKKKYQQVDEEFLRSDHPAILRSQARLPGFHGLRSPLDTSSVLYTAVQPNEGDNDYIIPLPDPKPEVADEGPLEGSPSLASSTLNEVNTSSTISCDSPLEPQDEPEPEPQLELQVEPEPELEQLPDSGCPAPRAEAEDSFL

[14] = biological target: Platelet-derived growth factor receptor beta (Homo sapiens) (UniProt P09619); settings: at 10 µM
[15] = biological target: T6, 3-phosphoinositide-dependent protein kinase 1 (Homo sapiens) (UniProt O15530); settings: at 1 µM
T6 sequence (whole entry): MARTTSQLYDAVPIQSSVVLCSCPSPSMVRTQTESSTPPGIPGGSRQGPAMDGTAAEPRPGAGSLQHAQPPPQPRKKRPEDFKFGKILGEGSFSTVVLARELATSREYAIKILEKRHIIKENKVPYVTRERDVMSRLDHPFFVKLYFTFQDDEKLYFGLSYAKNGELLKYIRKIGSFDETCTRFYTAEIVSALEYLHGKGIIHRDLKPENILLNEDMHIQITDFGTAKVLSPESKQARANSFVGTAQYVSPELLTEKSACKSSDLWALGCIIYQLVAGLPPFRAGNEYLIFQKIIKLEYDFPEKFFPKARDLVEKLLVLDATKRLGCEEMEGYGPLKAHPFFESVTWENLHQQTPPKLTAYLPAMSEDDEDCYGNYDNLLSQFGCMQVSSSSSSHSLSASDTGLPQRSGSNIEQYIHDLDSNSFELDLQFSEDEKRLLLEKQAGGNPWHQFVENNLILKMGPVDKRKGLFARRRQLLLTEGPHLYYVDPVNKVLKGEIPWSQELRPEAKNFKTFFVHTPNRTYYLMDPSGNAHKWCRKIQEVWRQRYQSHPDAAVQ

[16] = biological target: T6, 3-phosphoinositide-dependent protein kinase 1 (Homo sapiens); settings: at 10 µM
[17] = biological target: cAMP-dependent protein kinase catalytic subunit alpha (Homo sapiens) (UniProt P17612); settings: at 1 µM
[18] = biological target: cAMP-dependent protein kinase catalytic subunit alpha (Homo sapiens) (UniProt P17612); settings: at 10 µM
[19] = biological target: RAC-gamma serine/threonine-protein kinase (Homo sapiens) (UniProt Q9Y243); settings: at 1 µM
Sequence of RAC-gamma serine/threonine-protein kinase (Homo sapiens) (Q9Y243 whole entry): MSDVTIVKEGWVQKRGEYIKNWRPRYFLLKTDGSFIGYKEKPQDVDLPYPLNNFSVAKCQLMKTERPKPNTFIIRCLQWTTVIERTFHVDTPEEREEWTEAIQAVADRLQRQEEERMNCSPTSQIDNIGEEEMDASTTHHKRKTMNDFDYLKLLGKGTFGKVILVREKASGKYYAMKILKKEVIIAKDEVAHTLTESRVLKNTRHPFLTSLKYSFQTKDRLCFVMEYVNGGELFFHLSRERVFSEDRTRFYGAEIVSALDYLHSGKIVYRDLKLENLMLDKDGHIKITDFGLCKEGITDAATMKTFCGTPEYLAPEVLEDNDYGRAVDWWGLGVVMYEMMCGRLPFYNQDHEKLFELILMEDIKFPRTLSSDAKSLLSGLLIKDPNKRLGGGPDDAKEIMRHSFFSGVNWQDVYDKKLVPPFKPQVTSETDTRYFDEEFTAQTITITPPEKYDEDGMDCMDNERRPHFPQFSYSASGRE

[20] = biological target: RAC-gamma serine/threonine-protein kinase (Homo sapiens) (UniProt Q9Y243); settings: at 10 µM

Sequence of ALK tyrosine kinase receptor (Homo sapiens) (Q9UM73 19-1620 limits assumed): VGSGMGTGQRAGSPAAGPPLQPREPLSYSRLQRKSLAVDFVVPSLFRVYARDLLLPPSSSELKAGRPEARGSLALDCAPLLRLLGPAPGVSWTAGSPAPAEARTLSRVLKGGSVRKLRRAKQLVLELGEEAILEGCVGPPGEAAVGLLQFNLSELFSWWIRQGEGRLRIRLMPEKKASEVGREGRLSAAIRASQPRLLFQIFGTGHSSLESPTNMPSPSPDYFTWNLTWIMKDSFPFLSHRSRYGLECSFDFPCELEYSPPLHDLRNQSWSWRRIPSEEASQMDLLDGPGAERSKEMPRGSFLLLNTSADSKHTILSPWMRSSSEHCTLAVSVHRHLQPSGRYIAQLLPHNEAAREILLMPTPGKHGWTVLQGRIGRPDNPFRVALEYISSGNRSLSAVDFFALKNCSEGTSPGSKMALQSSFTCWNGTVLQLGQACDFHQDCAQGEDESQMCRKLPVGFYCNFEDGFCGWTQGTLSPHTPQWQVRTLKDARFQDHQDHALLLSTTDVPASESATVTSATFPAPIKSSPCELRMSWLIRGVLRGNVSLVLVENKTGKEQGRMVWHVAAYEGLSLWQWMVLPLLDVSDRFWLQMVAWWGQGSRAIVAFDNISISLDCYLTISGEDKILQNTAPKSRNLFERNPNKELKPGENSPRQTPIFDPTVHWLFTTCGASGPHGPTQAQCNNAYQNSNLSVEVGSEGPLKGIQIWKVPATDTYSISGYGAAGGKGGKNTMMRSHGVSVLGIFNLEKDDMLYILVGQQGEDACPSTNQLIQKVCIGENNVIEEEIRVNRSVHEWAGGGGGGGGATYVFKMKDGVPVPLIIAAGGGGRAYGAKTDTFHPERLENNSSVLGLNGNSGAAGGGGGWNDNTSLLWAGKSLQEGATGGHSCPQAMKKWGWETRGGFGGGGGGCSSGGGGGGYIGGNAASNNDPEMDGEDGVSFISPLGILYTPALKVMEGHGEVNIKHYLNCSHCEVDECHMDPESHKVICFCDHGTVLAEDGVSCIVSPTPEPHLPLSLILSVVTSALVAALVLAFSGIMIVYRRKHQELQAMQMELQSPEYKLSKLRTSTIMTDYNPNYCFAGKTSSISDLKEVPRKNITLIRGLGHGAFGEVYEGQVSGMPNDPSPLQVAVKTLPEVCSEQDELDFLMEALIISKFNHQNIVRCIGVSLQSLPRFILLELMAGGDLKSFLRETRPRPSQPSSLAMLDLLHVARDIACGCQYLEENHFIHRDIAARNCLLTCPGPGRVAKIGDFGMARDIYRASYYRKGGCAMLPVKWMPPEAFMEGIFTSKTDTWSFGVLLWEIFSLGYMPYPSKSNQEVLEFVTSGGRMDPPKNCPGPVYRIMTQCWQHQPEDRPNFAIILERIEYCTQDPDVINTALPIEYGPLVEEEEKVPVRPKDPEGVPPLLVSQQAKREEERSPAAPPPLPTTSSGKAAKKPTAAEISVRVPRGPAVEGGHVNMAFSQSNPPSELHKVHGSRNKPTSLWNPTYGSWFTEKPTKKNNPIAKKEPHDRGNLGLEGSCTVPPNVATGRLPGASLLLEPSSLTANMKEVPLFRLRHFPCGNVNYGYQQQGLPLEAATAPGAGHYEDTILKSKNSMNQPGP

SMILES	residual activity [1]	residual activity [2]	residual activity [3]	residual activity [4]	residual activity [5]	residual activity [6]	residual activity [7]	residual activity [8]	residual activity [9]	residual activity [10]	residual activity [11]	residual activity [12]	residual activity [13]	residual activity [14]	residual activity [15]	residual activity [16]	residual activity [17]	residual activity [18]	residual activity [19]	residual activity [20]
O=C1NC(=O)c2c1c1c3ccccc3[nH]c1c1[nH]c3cc(Br)ccc3c21	69%	106%	99%	84%	87%	82%	69%	52%	45%	102%	101%	95%	89%	76%	75%	29%	97%	101%	75%	77%
CCOc1cc2ncnc(Nc3cccc(Br)c3)c2cc1OCC	39%	125%	91%	84%	57%	79%	57%	87%	57%	115%		90%	89%	91%	104%	86%	73%	86%	100%	100%
COc1cc2ncnc(Nc3ccc(NC(=O)c4ccccc4)cc3)c2cc1OC	57%		105%		90%		88%		86%	103%		81%		102%		106%	71%	85%		102%
Cc1cncc2cccc(S(=O)(=O)N3CCCN(C(=O)CN)C[C@H]3C)c12		137%	86%	98%	66%	97%	45%	95%	71%	98%			100%	96%			69%	59%	100%	84%
O=C1Nc2ccccc2/C1=C1/Nc2ccccc2/C1=N\OCCC(O)CO (stereo unspecified)	2%			4%	4%	3%	4%	2%	5%	68%	79%	28%	79%	24%	29%	6%		38%	80%	36%
N#Cc1cnc2cnc(NCc3cccnc3)cc2c1Nc1ccc(F)c(Cl)c1	75%		92%	-2%	-1%	-5%	-1%		-1%	85%	97%	54%	119%	88%	45%	41%	5%	1%		
O=C1Nc2ccc(Br)cc2/C1=C\c1cc2c([nH]1)CCCC2	112%	112%	101%	76%	60%			70%	74%		34%	23%	74%	51%	109%	99%	108%	80%	105%	
N#CC(C#N)=C(N)/C(C#N)=C/c1ccc(O)cc1				92%	79%	100%			96%	81%	119%		99%				82%	63%		
N#CCCc1ccc2c(c1)-c1[nH]c3ccc([N+](=O)[O-])cc3c1CC(=O)N2	45%	67%	23%	57%	29%	27%	17%	10%	8%						17%	6%				
Cc1cccc(-c2[nH]c(C(C)(C)C)nc2-c2ccc3c(c2)OCO3)n1	102%	1%	-6%	102%	83%	106%	78%	102%	88%	83%							87%	91%		
Oc1ccc(Nc2nc(-c3ccc(Cl)cc3)cs2)cc1	62%	104%	110%	105%	90%	119%	100%	107%	84%	96%	87%	83%	117%	137%	115%	102%	100%	129%	123%	104%
c1ccc2c(-c3ccncc3)c[nH]c2c1	105%		110%	93%	82%		85%	97%	84%	93%					111%	110%	93%	50%	89%	76%
COc1cc2ncnc(N3CCN(C(=O)Nc4ccc(Oc5ccccc5)cc4)CC3)c2cc1OC	49%	104%	97%	79%	97%	99%	101%	107%	82%	79%	26%	6%			106%	116%	102%		94%	112%
COc1cc2ncc(-c3ccccc3)nc2cc1OC				86%	82%		75%		77%	83%	84%	27%	97%	73%			99%	74%		
Cc1cc2ncc(-c3ccccc3)nc2cc1C	60%			105%	74%			92%	94%	78%			99%	96%			86%	75%	90%	87%
